Measured values reported in PubChem BioAssay AID1220 (Sanford-Burnham Center for Chemical Genomics, 2008).
Out of some 190,000 compounds screened, about 1,300 (0.68%) were called active. No stated cut-off is given here; in the data, active means inhibition above about 50%; inactive means the rest. Shown is part of a subset that was picked to be rich in actives.

molecular target: Mannose-6-phosphate isomerase (Homo sapiens) (UniProt P34949); experiment: human PMI inhibitors, high substrate, primary screen, biochemical, fluorescence intensity, high mannose 6-phosphate (AID 1220); conditions: recombinant PMI enzyme, coupled fluorescence intensity; at 20 µM; active compounds read high
Sequence (P34949 whole entry, looked up): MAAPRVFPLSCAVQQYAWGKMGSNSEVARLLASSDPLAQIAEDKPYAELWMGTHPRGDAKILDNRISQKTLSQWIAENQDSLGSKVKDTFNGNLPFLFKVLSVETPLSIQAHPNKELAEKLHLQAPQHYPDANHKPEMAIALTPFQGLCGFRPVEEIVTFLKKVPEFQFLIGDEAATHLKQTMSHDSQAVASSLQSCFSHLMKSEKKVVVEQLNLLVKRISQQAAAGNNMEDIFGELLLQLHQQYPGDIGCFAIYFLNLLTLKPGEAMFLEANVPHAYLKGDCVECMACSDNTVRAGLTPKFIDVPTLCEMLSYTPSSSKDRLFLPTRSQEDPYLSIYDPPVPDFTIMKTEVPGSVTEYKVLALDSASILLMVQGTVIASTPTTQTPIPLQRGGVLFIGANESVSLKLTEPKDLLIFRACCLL

| Compound | inhibition |
| --- | --- |
| CCc1nn(C(C)C(=O)Nc2cccc(C)c2C)c(=O)c2cc3occc3n12 (centres undefined) | 6.9% (inactive) |
| O=C(NC(=S)Nc1cccc2ncccc12)c1ccco1 | 7.2% (inactive) |
| O=[N+]([O-])c1ccc(C[n+]2ccc(Cc3ccccc3)cc2)cc1 | 31.5% (inactive) |
| CC(=O)NCC(=O)N(C)C(C(=O)Nc1ccc2c(c1)OCCO2)c1ccc(C)cc1 (centres undefined) | 5.2% (inactive) |
| O=[N+]([O-])c1cc(-c2n[nH]c(-c3ccccc3)n2)cc([N+](=O)[O-])c1 | -4.6% (inactive) |
| COc1cccc(CC2(CO)CCN(Cc3ccc4cccc(F)c4n3)CC2)c1 | 13.1% (inactive) |
| Oc1ccc(NCc2cccc(OCc3ccc(F)cc3)c2)cc1 | 51.3% (active) |
| COc1ccccc1NC(=O)Nc1nc(C(C)(C)C)cs1 | 56.3% (active) |
| CN1CCN(CC(=O)Nc2ccccc2[N+](=O)[O-])CC1 | -2.9% (inactive) |
| COc1ccc(C(=O)ON=C2C=C(C)C(=O)C(C)=C2)cc1 | 40.1% (inactive) |
| O=C1CN2NC(=S)N(c3ccccc3)C2=CN1c1ccc(Cl)cc1 | -1.1% (inactive) |
| O=C(CN1C(=O)c2cccc3cccc(c23)C1=O)N1CCN(c2ccccn2)CC1 | -1.5% (inactive) |
| Cc1ccc(-c2csc(/C(C#N)=C/Nc3ccccc3SC(F)(F)F)n2)cc1 | -3.6% (inactive) |
| CCCS(=O)(=O)c1cn2cccc(N)c2c1S(=O)(=O)CCC | 4% (inactive) |
| Cc1ccc(-c2[nH]c(-c3ccccc3)nc2SCC(=O)NCC2CCCO2)cc1 (centres undefined) | 3.3% (inactive) |
| O=C(NC1CC1)C1=C[C@H](c2csc3ccccc23)C[C@H](OCCCCO)O1 | 1.4% (inactive) |
| c1ccc(CC2CCN(C3=Nc4cccc5cccc3c45)CC2)cc1 | 10.8% (inactive) |
| C/C(=N\NC(=O)CN(c1ccccc1Br)S(C)(=O)=O)c1cccs1 | -17.2% (inactive) |
| COc1cc2c(=O)c(-c3ccc(O)cc3)coc2cc1OC1OC(CO)C(O)C(O)C1O (centres undefined) | 12.9% (inactive) |
| C/C(=N\NS(=O)(=O)c1ccc(C)c([N+](=O)[O-])c1)c1ccc2c(c1)OCO2 | -16.6% (inactive) |
| COc1ccc(NC(=O)NS(=O)(=O)c2ccc(C)cc2)c(OC)c1 | 57.2% (active) |
| COc1ccccc1C(=O)OCC(=O)Nc1ccc(Cl)cn1 | 6.1% (inactive) |
| COC(=O)C1=C(C)N(Cc2ccco2)C(=O)/C1=C\c1ccc(N(C)C)cc1 | 19.7% (inactive) |
| CC1OC(Nc2ccc(N=Nc3ccccc3)cc2)C(O)C(O)C1O (centres undefined) | 8.3% (inactive) |
| CCCCN(CCCC)C(=S)NC(=O)c1ccccc1Cl | 7.7% (inactive) |

| Compound | inhibition |
| --- | --- |
| C=CCn1c(SCC(=O)Nc2ccc3c(c2)OCO3)nnc1-c1ccccc1 | 25.6% (inactive) |
| CCNC1=C(Cl)C(=O)c2ccccc2C1=O | 15.6% (inactive) |
| Fc1ccc(/C=N/N2CCOCC2)c(F)c1 | 8.8% (inactive) |
| CC(=O)N(C1=C(N)C(=O)c2ccccc2C1=O)C(C)C | 54.5% (active) |
| Cc1ccc(Nc2nc(-c3c(C)nc4ncccn34)cs2)cc1 | 18.6% (inactive) |
| CCOc1cc(CNc2ccc(O)cc2)cc(Br)c1OCc1ccccc1F | 29.5% (inactive) |
| CN1C(=O)CC(N2CCC(C(N)=O)CC2)C1=O (centres undefined) | -4% (inactive) |
| Cn1cccc1C(=O)C(=O)Nc1ccccc1 | -5.5% (inactive) |
| Cc1[nH]nc2ncc(C(=O)c3cc(F)ccc3O)cc12 | -5.1% (inactive) |
| O=c1oc2c(CN3CCOCC3)c(O)ccc2c2c1CCC2 | 14.1% (inactive) |
| O=C(COc1cccc2cccnc12)NCc1cccs1 | 37.7% (inactive) |
| O=C(NCC1CCCO1)C(c1ccc(F)cc1)N(CC1CCCO1)C(=O)c1ccc(-c2ccccc2)[nH]1 (centres undefined) | -8.3% (inactive) |
| Cc1sc2nc(CN3CCOCC3)nc(NCCc3ccccc3)c2c1C | 2% (inactive) |
| O=S(=O)(O/N=C1\CCCc2ccccc21)c1ccccc1 | -10.1% (inactive) |
| CCOc1ccc(-c2csc(NC(=O)CSC3=NC(=O)CN3C(C)=O)n2)c2ccccc12 | 14.8% (inactive) |
| Oc1c(Cl)cc(Cl)cc1C=Nc1ccc(Br)cc1 | 17.7% (inactive) |
| CCCC1C2CN(C(C)C)CC=C2C(C#N)=C(N)C1(C#N)C#N (centres undefined) | 60.7% (active) |
| COc1ccccc1NCCC(=O)OCC(=O)Nc1ccc(Cl)cn1 | 50.3% (active) |
| COc1cc(C(=O)Oc2cccc(C)c2)cc(OC)c1OC | 2.4% (inactive) |
| CC(C)N(C(=O)CSc1nnc(CN2CCCCCC2=O)n1-c1ccccn1)C(C)C | -4.7% (inactive) |
| O=C(Oc1cccc2cccnc12)c1ccc(N2C(=O)C3C4CCC(C4)C3C2=O)cc1 (centres undefined) | 50.5% (active) |
| N#CC1=C2SCN(c3ccccc3)CN2C(=O)CC1c1c(Cl)cccc1Cl (centres undefined) | 23.8% (inactive) |
| CCOC(=O)Cc1c(C)c2c(O)cc(O)cc2oc1=O | 33.5% (inactive) |
| CCOc1cc(C(=O)Nc2ccc3c4c(cccc24)C(=O)N3CC)cc(OCC)c1OCC | -4.4% (inactive) |
| COc1ccc([N+](=O)[O-])cc1NC(=O)CC(c1ccccc1)c1ccccc1 | 7.4% (inactive) |

| Compound | inhibition |
| --- | --- |
| Cc1ccc2[nH]c3c(c2c1)CCNC3=O | -5.2% (inactive) |
| Cc1ccnc(Nc2nc(-c3c(C)nc4sccn34)cs2)c1 | 19.1% (inactive) |
| CCN1CCN(C(C(=O)NC2CCCC2)c2cc3c(cc2[N+](=O)[O-])OCO3)CC1 (centres undefined) | 46.2% (inactive) |
| Cc1ccc(OCC(=O)c2ccc(Cl)s2)c([N+](=O)[O-])n1 | 55.6% (active) |
| COCCNC(=O)CN(C(=O)Cn1nnc2ccccc21)c1ccc(F)c(Cl)c1 | -5.3% (inactive) |
| O=C(NO)c1cc(OCC(F)(F)F)ccc1OCC(F)(F)F | -2.8% (inactive) |
| CCN(CC)c1ccc(/C=N/NC(=O)OC)c(O)c1 | 27.7% (inactive) |
| OCc1ccccc1N=c1ssnc1Cl | 43.7% (inactive) |
| CCOC(=O)N1CCN(S(=O)(=O)c2ccc(C(=O)Nc3ccc4c(c3)C(=O)NC4=O)cc2)CC1 | 14.7% (inactive) |
| COc1cc2cnc(Cl)nc2cc1OC | 54.8% (active) |
| O=C(COc1ccccc1[N+](=O)[O-])NNC(=O)Nc1cccc2ccccc12 | 59.8% (active) |
| CCOC(=O)C1CCN(S(=O)(=O)c2ccc(C(=O)OC)cc2)CC1 | -3.3% (inactive) |
| CC(=O)c1ccc(N2CCN(CC(=O)N(CC(C)C)c3c(N)n(CC(C)C)c(=O)[nH]c3=O)CC2)cc1 | -0.1% (inactive) |
| CCOC(=O)C1(Cc2ccccc2C)CCCN(Cc2ccc(NC(C)=O)cc2)C1 (centres undefined) | -4.1% (inactive) |
| COc1cc(O)c(NC(C)=O)c2nonc12 | 62.4% (active) |
| O=[N+]([O-])c1ccc(Oc2ccc(F)cc2Br)c2ccncc12 | 50% (active) |
| S=C(Nc1ccc2c(c1)OCCO2)Nc1ccc2c(c1)OCO2 | 62.7% (active) |
| O=C(NCc1ccc(N2CCCC2=O)cc1)c1cn(CCc2ccccc2)nn1 | 3.8% (inactive) |
| CCOC(=O)COc1ccccc1/C=C\[N+](=O)[O-] | 0.8% (inactive) |
| CN(C)Cc1c(O)ccc2c3c(c(=O)oc12)CCCCC3 | -2.7% (inactive) |
| C=CCc1cc(/C=C/c2nc(O)c([N+](=O)[O-])c(=O)[nH]2)cc(OC)c1O | 68.9% (active) |
| Nc1ccccc1Nc1ccccc1 | -26.3% (inactive) |
| CCOC(=O)c1nn(-c2ccc(C)c(C)c2)c(=O)c2c(N)scc12 | 54.4% (active) |
| Oc1c(C(c2ccccn2)N2CCCCC2)cc(Cl)c2cccnc12 (centres undefined) | 32.5% (inactive) |
| CSc1nc2ccccc2n1CC(=O)Nc1cc(C(F)(F)F)ccc1N1CCOCC1 | -1.6% (inactive) |

| Compound | inhibition |
| --- | --- |
| Cc1cc(N)ccc1-n1c(C)ccc1C | 69.4% (active) |
| CN(C)S(=O)(=O)c1cccc(-c2cn3ccccc3n2)c1 | -10.7% (inactive) |
| CCCNC(=O)Nc1cc(OCC)c(N2CCOCC2)cc1OCC | 58.7% (active) |
| Cc1ccccc1-n1c(=O)cc(N2CCCCCC2)[nH]c1=O | 62.9% (active) |
| O=C(NC1CC1)C1=C[C@H](C2CC2)C[C@H](OCCCCO)O1 | 0.3% (inactive) |
| CCCN1CCN(c2nc3c([nH]2)c(=N)ncn3CC(O)CO)CC1 (centres undefined) | 2.5% (inactive) |
| COCc1cc(C)[nH]c(=O)c1C#N | -5.6% (inactive) |
| CCOc1cc(C(N)=O)cc(Cl)c1OCC | 1.7% (inactive) |
| O=c1c2c(nc3nc(NCc4cccc5ccccc45)[nH]n13)CCC2 | 55.7% (active) |
| COC(=O)N/N=C/c1cc(Br)ccc1O | 13.6% (inactive) |
| Cc1cc2c(nn1)CCC/C2=N\O | 4% (inactive) |
| Cc1cc(N2CCOCC2)nc2ccc(NC(=S)N3CCN(Cc4ccccc4)CC3)cc12 | 35.3% (inactive) |
| O=C(Nc1ccccc1N1CCOCC1)C1Cc2ccccc2CN1C(=O)c1ccco1 (centres undefined) | -3.5% (inactive) |
| COc1ccc(C(=O)Nc2cccc(C(C)=O)c2)cc1OC | -4.1% (inactive) |
| O=C(O)C1=C[C@@H](c2ccccc2)C[C@@H](OCc2ccc(CO)cc2)O1 | -9.3% (inactive) |
| CCOc1ccc(C(=O)CC(Sc2ccc(C)cc2)C(=O)O)cc1 (centres undefined) | -4% (inactive) |
| COc1ccc(NC(=O)CCC(=O)OCc2ccc(C(=O)Oc3ccc(Cl)cc3)cc2)cc1 | -5.2% (inactive) |
| Cc1cc(=O)n2ccsc2n1 | -2.4% (inactive) |
| O=C(COc1ccc2ccccc2c1)Nc1ccc2c3c(cccc13)CC2 | -1.8% (inactive) |
| O=C(CCCNC(=O)/C(=C\c1ccc(F)cc1)NC(=O)c1ccccc1)OCc1ccccc1 | 3.3% (inactive) |
| O=c1c(N2CCOCC2)nsnc1N1CCOCC1 | 53.3% (active) |
| Cc1nc(SCC(=O)c2ccc(F)cc2)n[nH]1 | 12.9% (inactive) |
| CCOc1ccc(CCNC(=O)COC(=O)c2cccnc2OCC)cc1OCC | 14.4% (inactive) |
| Cc1cc(C)cc(NC(=S)Nc2cccc3cnccc23)c1 | 59.3% (active) |
